Many of the other results were omitted from the sample, so hits are more common in it than they were.
PI4K2A inh: PI4K2A (human) kinase inhibition; purified PI4K2A, ADP-Glo luminescence, 1 h; active compounds read low; activity change, negative = inhibition, % at 76.9 µM; 0.13% of 420,000 active; AID 1346378; in the data active = activity change below about -50%; inconclusive = mostly about -30% to -49%;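 also: -100% = wells without enzyme as full effect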
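Compounds are screened against recombinant PI4K2A using PI as substrate and ATP, the latter dispensed at 300 microM. Reactions run one hour at ambient temperature before ADP-Glo detection; full inhibition defined by wells lacking enzyme.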
Tb PGK inh: blocks T. brucei phosphoglycerate kinase; P07378; PGK/GAPDH coupled, Kinase-Glo luminescence, 60 min; Potency, µM (series often up to 57.5 µM), for inactives: at the top dose activity change, negative = inhibition, most hits filed as inhibitors; 0.043% of 380,000 active; also: potency is read from the fitted curve at half-maximal effect; nearly all actives have a fitted effect of over 60% in size
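Luminescent ATP detection (Kinase-Glo Plus) follows a 60-minute room-temperature incubation, with wells lacking PGK as controls. Buffer: 100 mM TEA (pH 7.6), 5 mM MgCl2, 0.01% Tween-20. Coupling enzyme GAPDH (100 nM final) supplies unstable 1,3-BPG in-well.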
Tb PFK inh: blocks T. brucei phosphofructokinase | O15648 | T. brucei PFK, ADP-Glo luminescence | Potency, µM (highest dose often 57.5 µM), for inactives: at the top dose activity, negative = inhibition, actives largely listed as inhibitors | 0.17% of 330,000 active | AID 485367;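 also: potency is read from the fitted curve at half-maximal effect; 0% = uninhibited 1x PFK enzyme wells and -100% = no-enzyme wells; nearly all actives have a fitted effect of over 60% in size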
Target sequence (O15648 whole entry, looked up): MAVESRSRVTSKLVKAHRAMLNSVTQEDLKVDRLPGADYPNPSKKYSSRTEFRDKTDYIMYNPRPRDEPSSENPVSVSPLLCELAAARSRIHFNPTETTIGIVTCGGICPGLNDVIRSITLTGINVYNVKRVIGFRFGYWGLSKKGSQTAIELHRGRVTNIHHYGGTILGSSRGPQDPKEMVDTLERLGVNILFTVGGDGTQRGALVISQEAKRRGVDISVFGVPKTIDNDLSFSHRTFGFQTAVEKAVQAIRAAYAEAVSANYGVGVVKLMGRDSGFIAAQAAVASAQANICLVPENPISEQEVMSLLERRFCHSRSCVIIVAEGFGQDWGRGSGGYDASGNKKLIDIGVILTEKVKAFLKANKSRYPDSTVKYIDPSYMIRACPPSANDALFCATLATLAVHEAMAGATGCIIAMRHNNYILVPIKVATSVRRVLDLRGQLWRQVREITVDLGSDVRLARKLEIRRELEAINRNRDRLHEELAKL
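Compounds were pin-transferred as a titration series up to 57 uM into substrate buffer (0.5 mM F6P, 0.1 mM ATP, pH 8.0), then 1.25 nM PFK was added and reactions ran 45 min before ADP-Glo detection.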
PI5P4Ka inh: PI5P4K alpha (human) kinase inhibition | 1.2% of 330,000 active | P48426 | PI5P4Kalpha enzyme, ADP-Glo luminescence, 60 min; active compounds read low | max response, % | AID 652105; active = max response of -50% or lower; inconclusive = between -30% and -50%; inactive = -30% or higher; also: value at the top dose of about 77 µM
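Enzyme plus substrate dispensed, test compounds pinned in, then ATP (5 microM final) added. After 60 min at RT, ADP-Glo reagent 1 for 45 min and reagent 2 for 30 min preceded luminescence imaging.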
Pin1 inhibitor: blocks the human prolyl isomerase Pin1 | Q13526 | Pin1 FP peptide displacement, HiFluor488, 10 min | Potency, µM (titrated, usually from 115 µM), without a hit: top-dose activity, negative = inhibition, hits mostly inhibitors | 0.009% of 390,000 active; active = well fitted inhibition curve with a large enough effect in the polarisation, with a control signal flat, not every such curve was filed as active; inconclusive = small, poorly fitted or top-dose-only effect, or effect the other way, or a change in a side signal; inactive = no such curve, though single readings can be large or run the other way; the % refers to the polarisation; also: potency is read from the fitted curve at half-maximal effect
Target sequence (Q13526 whole entry, looked up): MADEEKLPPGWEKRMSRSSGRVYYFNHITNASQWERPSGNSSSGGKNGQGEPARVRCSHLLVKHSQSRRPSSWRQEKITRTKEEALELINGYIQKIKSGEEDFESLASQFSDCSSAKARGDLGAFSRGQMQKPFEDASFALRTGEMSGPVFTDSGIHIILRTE
The depositor's hits bear a star; i = inactive; ? = inconclusive; · = no result given; [ ] = another dose, or the depositor's remark. Unless noted, calls follow the shape of the dose curve; as a rule, active = well fitted curve in the direction sought with a large enough effect; inconclusive = small, poorly fitted or top-dose-only effect, or another doubt; inactive = no such curve, though single readings can be large; an effect the other way counts as inactive or inconclusive. Unless noted, % is scaled to controls: 0 for no effect and ±100 for the full control effect.

SMILES	PI4K2A inh	Tb PGK inh	Tb PFK inh	PI5P4Ka inh	Pin1 inhibitor
O=[N+]([O-])c1cc(/C=N\Nc2nccs2)ccc1O	·	·	9.53µM*	·	·
O=C(O)c1cccc(Cn2c(Cl)c(/C=N/NC(=O)c3cc4ccccc4cc3O)sc2=O)c1	-6.8	?	-3.5%	-72.8*	?
CC(C)S(=O)(=O)C1=NSC2=NC(=O)/C(=C\c3ccc(-c4cccc(C(=O)O)c4)o3)C(=N)N21	-7.3	-18.0%	?	-104.4*	?
CCCOc1ccc(/C=C/c2[nH]c(=O)[nH]c(=O)c2[N+](=O)[O-])cc1OCC	-4.8	13.3%	1.9%	-20.5	?
C=CCSC1=N/C(=C\c2ccc3c(c2)OCO3)C(=O)S1	3.9	-2.1%	-3.0%	8.1	-18.4%
N#Cc1nc(Nc2cc(F)cc(F)c2)c2ncn(CCCO)c2n1	·	·	·	·	36.1%
Fc1ccc(C(c2ccc(F)cc2)N2CCNCC2)cc1	2.3	·	·	·	·
Cc1cc2c(s1)c1cnn(Cc3ccc(-n4cncn4)cc3)c(=O)c1n2C	·	·	·	·	-1.1%
CS(=O)(=O)C1=NSC2=NC(=O)/C(=C\c3cccn3-c3ccccc3Cl)C(=N)N21	-11.4	-15.6%	-6.7%	-94.7*	22.1%
O=C1C=CC(=O)N1CCCCCCN1C(=O)C=CC1=O	4.1	-3.0%	?	-58.4*	-0.9%
CS(=O)(=O)C1=NSC2=NC(=O)/C(=C\c3ccc(OC(=O)c4ccco4)c(Br)c3)C(=N)N21	6.7	-3.7%	4.2%	-72.9*	60.0%
COc1cccc(NC(=S)NC(=O)/C=C/c2ccco2)c1	-10.0	-3.0%	-29.7%	-54.5*	2.3%
Oc1ccccc1C=NNC(=S)NC1CC2C=CC1C2 (stereo not given)	-2.6	1.9%	·	-15.7	·
COC(=O)c1nc(Nc2cc(F)cc(F)c2)nc(NC2CCCC2)n1	·	·	·	·	9.0%
COc1ccc(NC(=S)NC(NC(=O)c2ccccc2Cl)C(Cl)(Cl)Cl)c([N+](=O)[O-])c1 (stereo not given)	0.3	i	1.4%	·	-1.8%
CNc1n[nH]c(=S)s1	-1.0	-4.3%	-0.9%	-57.4*	5.7%
Cc1ccc(C2=NN3C(C2)c2ccccc2OC32C(=O)Nc3ccccc32)cc1 (stereo not given)	-4.8	2.3%	1.6%	-53.0*	20.0%
COC1=CC(=O)c2nc(Cl)ccc2C1=O	-57.7*	·	·	-13.6	·
COc1cc(/C=C2\C(=N)N3N=C(S(C)(=O)=O)SC3=NC2=O)ccc1OS(=O)(=O)c1ccccc1	·	·	-23.0%	·	·
C=CCn1c(SCC(=O)N2CC(=O)Nc3ccccc32)nc2scc(-c3cccs3)c2c1=O	-10.3	-2.0%	-6.1%	1.5	45.3%
O=C1/C(=C\c2cc(Cl)c(O)c(Cl)c2)SC(=S)N1Cc1ccccc1	3.2	-13.8%	0.2%	-102.0*	?
CCCCOc1ccc(S(=O)(=O)NC(=O)C2(C)CCN2C(=O)Cc2ccccc2Cl)cc1 (stereo not given)	5.5	·	·	3.8	·
NC(=O)c1ccc(N2CCN(c3ccc(O)cc3)CC2)c([N+](=O)[O-])c1	-7.3	4.9%	-20.9%	-54.7*	?
CC(=O)Oc1cc2c3c(c1)/C(=C1/SC(=S)NC1=O)C(=O)N3C(C)(C)C=C2C	-3.1	-13.3%	3.3%	-75.8*	·
CN(C)S(=O)(=O)c1cccc(-c2nn(-c3ccccc3)cc2/C=C2\SC(=S)NC2=O)c1	-6.8	?	0.7%	-85.6*	-12.9%
SMILES	PI4K2A inh	Tb PGK inh	Tb PFK inh	PI5P4Ka inh	Pin1 inhibitor
C=CCNc1n[nH]c(=S)s1	-1.1	-2.9%	·	0.0	·
COc1cc(F)c(S(=O)(=O)N2CCCN(S(=O)(=O)c3ccc4c(c3)OCCO4)CC2)c(F)c1	·	·	·	·	18.0%
COc1ccc(S(N)(=O)=O)cc1C(=O)NNC(=O)C1COc2ccccc2O1 (stereo not given)	3.0	-9.9%	-4.6%	7.0	1.3%
C[C@@H](O)[C@H]1C(=O)N2C(C(=O)O)=C([C@H]3CCCO3)S[C@H]12	3.1	·	·	·	·
O=C1OC2(c3ccccc31)c1cc(Br)c(O)c(Br)c1Oc1c2cc(Br)c(O)c1Br	-12.3	·	·	·	·
COC(=O)Cc1c(C)nc2nc(-c3ccc(Cl)cc3)[nH]n2c1=O	0.2	-7.1%	0.5%	?	1.1%
CCC(=O)c1ccc(OCC(=O)OCC(=O)N(C)CC(=O)Nc2ccc(F)cc2)cc1	-2.2	2.7%	-1.1%	-3.0	-1.6%
O=C(N/N=C/c1cc(Br)c(O)c(Br)c1O)c1ccc2c(c1)OCCO2	5.4	-5.3%	14.4%	-56.4*	-2.9%
CCn1c(CNC(=O)c2ccccc2F)nnc1SCC(=O)NC1CCCCC1	3.4	·	-6.5%	-5.1	15.5%
CCOC(=O)Cc1ccc2sc(-c3ccccc3)nc2c1	-71.7*	?	-9.7%	-7.6	0.5%
O=C(COC(=O)c1ccc(NS(=O)(=O)c2cccs2)cc1)NCc1ccco1	-29.6	?	-29.4%	-71.5*	·
COCCn1c(SCc2nc3sc(C(=O)OC)c(C)c3c(=O)[nH]2)nc2ccccc21	-1.4	10.8%	0.1%	-20.7	?
CCOC(=O)C1=C(COC(=O)/C=C/c2ccco2)NC(=O)NC1C (stereo not given)	-7.0	?	?	-53.8*	?
COC(=O)/C(=C\C=C\c1ccccc1)NC(=O)c1ccccc1	-2.7	-0.3%	0.5%	-53.5*	-1.0%
CCN1CCN(Cc2ccc(NC(=O)c3ccc(C)c(/C=C/c4cnc(Nc5cc(N6CCNCC6)nc(C)n5)cn4)c3)cc2C(F)(F)F)CC1	-3.7	-0.4%	1.7%	-73.5*	?
CCCc1nc2c(=O)n(C)c(=O)nc-2n(C)n1	-61.3*	?	-0.2%	-0.1	?
Cn1cccc1CC(=O)NN=C/C=C\c1ccco1	-52.2*	·	·	·	·
Cc1cccc(Cn2cc(COC(=O)N3CCOCC3)nn2)c1	1.7	·	·	·	·
Brc1ccc(CSc2ncn[nH]2)cc1	9.6	-4.2%	-3.5%	-0.8	-1.9%
O=C(O)c1ccc(N2CCc3ccccc32)c([N+](=O)[O-])c1	-2.8	-0.5%	-0.7%	-79.0*	1.7%
Cc1cc(=O)oc2c(C)c(OCC(=O)N3CCN(c4cccc(Cl)c4)CC3)ccc12	-1.1	i	21.3µM*	5.0	-0.9%
CCC1(OC(=O)CN(C)C)C(=O)OCc2c1cc1n(c2=O)Cc2cc3c(N)cccc3nc2-1 (stereo not given)	-61.8*	i	·	-2.4	?
CCN(CC)C(=O)CC[C@@H]1CC[C@]2(CCCN(Cc3ccccn3)C2)O1	-10.0	·	·	·	·
Cc1ccc(S(=O)c2ccc([N+](=O)[O-])c3nonc23)cc1 (stereo not given)	-17.3	-18.2%	·	-99.9*	·
COC(=O)CN=Cc1c(C)[nH]n(-c2ccccc2)c1=O	3.1	-0.9%	-29.2%	0.5	-1.1%
Cc1ccc(-n2cccc2/C=C2/C(=N)N3C(=NC2=O)SN=C3S(C)(=O)=O)cc1	-3.8	-12.1%	-1.8%	-67.0*	-1.1%
COc1cc2c(cc1NC(=O)CSc1nnc(-c3cccc(Cl)c3)n1Cc1ccco1)oc1ccccc12	-5.8	·	·	·	·
O=C(O)c1ccc(N/N=C/c2ccc3c(c2)OCO3)cc1	-66.8*	?	-21.1%	?	7.9%
